Experimental data as given in paper PMC4336329 (PLoS ONE, 2015).
Out of some 310,000 compounds screened, about 14,000 (4.5%) showed an effect of 50% or more. The effect is printed as a negative number. This is one part of a sample in which strong results are shown more often than they occur.

target: human ether-à-go-go-related gene (hERG) potassium channel (human, UniProt Q12809); assay: primary screen, population patch clamp on CHO cells stably expressing hERG; higher = less effect of the substance
Sequence (Q12809 whole entry, looked up): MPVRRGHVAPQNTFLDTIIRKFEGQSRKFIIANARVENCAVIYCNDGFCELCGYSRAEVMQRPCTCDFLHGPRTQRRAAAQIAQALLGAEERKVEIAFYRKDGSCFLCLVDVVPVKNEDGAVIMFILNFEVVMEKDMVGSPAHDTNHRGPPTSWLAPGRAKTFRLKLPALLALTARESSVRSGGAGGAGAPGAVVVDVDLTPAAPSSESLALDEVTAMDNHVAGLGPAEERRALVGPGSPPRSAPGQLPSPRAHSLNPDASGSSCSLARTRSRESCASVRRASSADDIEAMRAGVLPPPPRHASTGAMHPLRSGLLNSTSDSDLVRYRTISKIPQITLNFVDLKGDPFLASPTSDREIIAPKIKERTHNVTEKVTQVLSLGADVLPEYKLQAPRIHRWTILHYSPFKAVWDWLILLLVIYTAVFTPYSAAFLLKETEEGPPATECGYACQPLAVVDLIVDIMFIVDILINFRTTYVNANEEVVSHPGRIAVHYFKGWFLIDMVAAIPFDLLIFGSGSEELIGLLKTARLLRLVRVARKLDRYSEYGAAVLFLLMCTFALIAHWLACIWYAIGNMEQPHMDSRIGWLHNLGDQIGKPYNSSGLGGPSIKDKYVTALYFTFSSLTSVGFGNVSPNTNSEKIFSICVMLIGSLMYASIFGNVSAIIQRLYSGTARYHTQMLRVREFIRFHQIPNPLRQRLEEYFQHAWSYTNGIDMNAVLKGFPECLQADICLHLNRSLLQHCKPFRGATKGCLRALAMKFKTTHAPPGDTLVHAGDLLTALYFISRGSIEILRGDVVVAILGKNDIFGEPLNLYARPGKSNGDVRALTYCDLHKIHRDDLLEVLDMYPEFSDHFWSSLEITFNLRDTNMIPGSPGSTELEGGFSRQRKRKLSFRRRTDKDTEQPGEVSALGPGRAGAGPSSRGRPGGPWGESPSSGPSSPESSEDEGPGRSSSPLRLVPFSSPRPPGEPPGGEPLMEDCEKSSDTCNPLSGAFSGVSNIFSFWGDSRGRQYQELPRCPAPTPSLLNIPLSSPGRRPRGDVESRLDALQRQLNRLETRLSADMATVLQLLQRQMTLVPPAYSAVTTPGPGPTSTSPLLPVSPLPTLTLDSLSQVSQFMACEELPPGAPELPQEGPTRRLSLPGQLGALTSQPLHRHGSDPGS
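Note: peak tail current of the secondary pulse compared with the same well before compound.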

| Structure (SMILES) | hERG current change (%, negative = inhibition) at 10uM [%] |
| --- | --- |
| CCOc1cc(-c2cn(S(=O)(=O)c3cccc4nsnc34)nc2N)cc(OCC)c1OCC | 0.719 |
| CSc1ncc(C(=O)Nc2cccc(C)c2C)c(C)n1 | 9.56 |
| COc1ccc(CCNC(=S)N2CCN(S(=O)(=O)c3ccc(Cl)cc3)CC2)cc1 | 22 |
| CCc1cc2c3c(c1)C1(C(=O)N3C(C)(C)CC2C)C(C#N)=C(N)N2C(=C1C#N)Nc1ccccc12 (stereo not drawn) | -1.49 |
| CN(C)CCCNc1ccc(-c2cc(Nc3cccc(Cl)c3)ncn2)cn1 | -58.4 |
| Cc1ccc(S(=O)(=O)N2CCN(CC(=O)N/N=C/C=C/c3ccccc3)CC2)cc1 | -73.8 |
| Cn1c(OCc2cccnc2)nc2c1c(=O)n(Cc1ccc(Br)cc1)c(=O)n2C | -57.3 |
| Cc1nc2ccccc2c(=O)n1Cc1ccco1 | -7.41 |
| Cn1nnnc1NCc1ccccc1F | 4.52 |
| CCOCCCn1c(SCC(=O)Nc2cc(OC)ccc2OC)nc2ccccc2c1=O | -55.7 |
| CSc1ccc(/C=N/Nc2ccc(Cl)c(C(=O)O)c2)cc1 | 6.73 |
| CC1CC(C)CN(C(=O)c2ccncc2)C1 (stereo not drawn) | 10.1 |
| COc1cccc(C(=O)NC2CC3CCCC(C2)N3CC(=O)Nc2ccccc2)c1.Cl (stereo not drawn) | -54.4 |
| O=C(Nc1ccc(C2=NCCN2)cc1)c1ccc(C(=O)Nc2ccc(C3=NCCN3)cc2)c([N+](=O)[O-])c1 | 20.1 |
| CC(=O)NC(Nc1nc2c(s1)CCCC2)(C(F)(F)F)C(F)(F)F | 23.8 |
| CCCC1=Nc2cc(C(=O)NCCN3CCOCC3)ccc2Sc2ccc(C)cc21 | -34.3 |
| CSc1nc(NCCCN(C)C)c2c3c(sc2n1)CN(C)CC3 | 1.56 |
| COc1ccc(N2CCN(Cc3cc(=O)oc4cc(C)c(Cl)cc34)CC2)cc1 | 8.44 |
| CCn1c(/C=C/Nc2ccccc2)[n+](CC)c2ccc(C(=O)OCC(F)(F)F)cc21.[I-] | -81.6 |
| OC1/C(=C/c2ccccc2C(F)(F)F)N2CCC1CC2 (stereo not drawn) | 9.66 |
| Cc1ccccc1Cn1c(=O)n(CCCC(=O)NCc2ccco2)c(=O)c2ccccc21 | -15.5 |
| CCOC(=O)CN(C(=O)CSc1nnc(Cc2ccccc2)n1-c1ccc(C)cc1)c1ccccc1 | -59.2 |

| Structure (SMILES) | hERG current change (%, negative = inhibition) at 10uM [%] |
| --- | --- |
| CCC(C)N1C(=S)SC(C)(C)C1N(O)C(=O)NC1CCCCC1 (stereo not drawn) | 9.19 |
| COc1ccc(/C=N/NC(C)(C)C)c(OC)c1.Cl | 12.3 |
| O=C1c2ccccc2S(=O)(=O)c2cc(C(=O)N3CCCC3)ccc21 | -1.93 |
| COCCCn1c(SCCc2ccccc2)nc2cc(OC)c(OC)cc2c1=N | -12.7 |
| CC(OC(=O)c1cccc(S(=O)(=O)N2CCOCC2)c1)C(=O)NC1CCCCC1C (stereo not drawn) | 5.52 |
| Cc1ccc(C)c(NC(=O)CCNS(=O)(=O)c2ccc3[nH]c(=O)oc3c2)c1 | 11.4 |
| O=[N+]([O-])c1ccc(N2CCOCC2)c2cccnc12 | -25 |
| Cc1ccc(-c2nc3c(c(=O)c4ccccc4n3C)c(=O)n2Cc2ccco2)cc1 | 2.18 |
| Cc1ccc(N(CC(=O)NCc2ccccc2)C(=O)CCC(=O)Nc2ccccn2)cc1C | 16.4 |
| CNS(=O)(=O)c1cccc(C(=O)OCC(=O)NCCCc2ccccc2)c1 | -5.42 |
| COC(=O)CN(C)C(=O)CC1C(=O)NCCN1CC(C)(C)C (stereo not drawn) | 22.8 |
| O=C(c1ccc(COc2ccc(Br)cc2)o1)N1N=C(C(F)F)CC1(O)C(F)F (stereo not drawn) | 2.57 |
| COc1cc(CN(C)CC2CCCN(CCc3ccc(F)cc3)C2)c(Cl)cc1O (stereo not drawn) | -30 |
| CCOC(=O)C1=C(COC(=O)[C@H](C)NS(=O)(=O)c2ccc(NC(C)=O)cc2)NC(=O)NC1C (stereo partly drawn) | 21.2 |
| COc1ccc(NC(=O)CN(C)C(=O)c2ccc3c(c2)NC(=O)CS3)cc1 | -10.2 |
| CC(=O)Nc1cc(C(=O)NCCN2CCN(Cc3ccccc3)CC2)ccc1Sc1ccc(C)cc1 | -63.6 |
| CC(=O)c1cccc(OCC(=O)N(C)CC(=O)Nc2ccc(F)cc2)c1 | -8.68 |
| Cc1ccc(-c2nn(CC(=O)NN3CCOCC3)c(=O)c3ccccc23)cc1 | -1.66 |
| CC(C)N1CCC(N2CCN(Cc3cc(F)ccc3-n3cccn3)CC2CCO)CC1 (stereo not drawn) | -8.1 |
| CCCNCC1C(Oc2ccc(Cl)cc2)C(=O)N1c1ccccc1C (stereo not drawn) | -48.6 |
| CC(C(=O)NCc1ccccc1Cl)n1cc([N+](=O)[O-])cn1 (stereo not drawn) | 4.65 |
| O=C(Nc1ccc2c(c1)OCO2)C1CC(c2ccccc2Cl)=NO1 (stereo not drawn) | -12.7 |

| Structure (SMILES) | hERG current change (%, negative = inhibition) at 10uM [%] |
| --- | --- |
| OCCC1CN(CC#Cc2ccccc2)CCN1C1CCCC1 (stereo not drawn) | -46.2 |
| CSc1nc(NCC(C)C)c2c3c(sc2n1)CN(C)CC3 | -44.2 |
| CC[C@H]1CN(C)CCc2c([nH]c3ccccc23)C(=O)C[C@@H]1/C(=C\OC)C(=O)OC | -69.5 |
| Cc1ccc(OCCOc2cccc3ccc(C)nc23)c([N+](=O)[O-])c1.O=C(O)C(=O)O | -10.7 |
| O=C(CSc1nc2ccccc2c(=O)n1CC1CCCO1)NCc1ccc2c(c1)OCO2 (stereo not drawn) | -30.2 |
| Br.COc1ccccc1N1CCN(CCCCN2C(=O)c3ccccc3C2=O)CC1 | -53.5 |
| O=C(Nc1nc2ccccc2[nH]1)C1CCN(S(=O)(=O)c2cccs2)CC1 | -0.923 |
| Cc1ccc(S(=O)(=O)NNC(=O)c2cnn(-c3ccccc3)c2-n2cccc2)cc1 | -15 |
| CCOc1ccccc1CNC(=O)c1ccc(NC(=O)C2=CSCCO2)cc1 | 7.72 |
| Cc1cccc(S(=O)(=O)NCCC(=O)OC(C)C(=O)NC(=O)NC2CCCCC2)c1 (stereo not drawn) | -20.8 |
| Cc1ccc(C(=O)OCC(=O)N2CCOCC2)cc1 | 15.6 |
| O=c1[nH]c(Cl)ccc1CN1CCOCC1 | 14.5 |
| C=CCN1CC(C(=O)N2CCC(Cc3ccc(Cl)cc3)(C(=O)OCC)CC2)CC1=O (stereo not drawn) | -72.4 |
| Cc1ccc(S(=O)(=O)N2CCC(C(=O)NCc3ccccc3Cl)CC2)cc1 | -4.47 |
| Cc1ccc(S(=O)(=O)N2CCN(C(=O)C3CCN(C(=O)c4ccc(F)cc4)CC3)CC2)c(C)c1 | -55.7 |
| COc1ccc2c(C)c(CC(=O)N3CCN(C(=O)C4COc5ccccc5O4)CC3)c(=O)oc2c1C (stereo not drawn) | -53.7 |
| O=C(N/N=C/c1ccc[nH]1)c1cc(-c2cccs2)nc2ccccc12 | 0.659 |
| CCOC(=O)N1CCN(CC(=O)Nc2c(C(=O)OC)[nH]c3ccccc23)CC1 | -10.2 |
| O=[N+]([O-])c1cccc(S(=O)(=O)[N-]c2nc3ccccc3nc2-n2cc[n+](Cc3ccccc3)c2)c1 | -5.11 |
| Cc1cc2cc(C#N)c(SCC(=O)Nc3nonc3C)nc2cc1C | -0.0959 |
| CC(C)(O)C#Cc1ccc(CN2CCC(CO)(CCc3ccccc3)CC2)cc1 | -39.8 |
| Cc1cccc(N2CN=C3SCC(=O)N3C2)c1 | 0.175 |

| Structure (SMILES) | hERG current change (%, negative = inhibition) at 10uM [%] |
| --- | --- |
| CN1CCN(C(=O)/C=C/c2ccc(Cl)c(Cl)c2)CC1 | -23 |
| Cc1ccccc1CNC(=O)CN(c1cccc([N+](=O)[O-])c1)S(C)(=O)=O | 6.08 |
| COc1ccc(N(C(=O)/C=C/c2ccc(OC)c(OC)c2)C2=CC3CCC(C2)N3C)cc1.Cl (stereo not drawn) | -69.6 |
| CCC1CSC(Nc2ccc(C(=O)/C=C/c3ccc(OC)c(OC)c3)cc2)=N1 (stereo not drawn) | -52.4 |
| CC(C)(C)c1ccc(C(=O)NCCN2CCOCC2)cc1 | 1.01 |
| Cc1nnc2ccc(N3CCN(c4ccccn4)CC3)nn12 | -57 |
| Cc1cc(C)c2[nH]c(=O)c(CN(Cc3cccnc3)C(=S)NCCCN(C)C)cc2c1 | -35.6 |
| O=C(/C=C\c1ccc(-c2cccc([N+](=O)[O-])c2)o1)N1CCOCC1 | -10.2 |
| Cc1ccc(SCc2cc(=O)[nH]c(N3CCCCC3)n2)cc1 | -8.62 |
| COc1cc(N2Cc3ccccc3C2)ccc1C=O | -3.61 |
| CCN(CC(=O)NCc1ccc(Cl)cc1)C(=O)CCOc1ccc(C)cc1 | -82.6 |
| Cc1nn(-c2ccccc2)c(C)c1C(=O)OCC(=O)N1CCN(S(=O)(=O)c2ccccc2)CC1 | -11 |
| COC(=O)CN1C(=O)[C@H]2[C@@H](c3ccc(C)o3)N3C(=O)CN(CCO)C(=O)[C@@]3(C)[C@H]2C1=O | -2.13 |
| Cc1cc(C)nc(NS(=O)(=O)c2ccc(N/C=C/C(=O)c3ccc(Cl)c(Cl)c3)cc2)n1 | 25.6 |
| N#Cc1c(Cl)nc(SCc2ccccc2)nc1-c1ccccc1 | 8.45 |
| Cc1ccc(NC(=S)N(CCN(C)C)Cc2cc3cccc(C)c3[nH]c2=O)cc1 | -55.6 |
| Nc1nc(NCCCN2CCOCC2)nc(Nc2ccccc2)c1[N+](=O)[O-] | -36.5 |
| Cc1cc2c(cc1S(=O)(=O)CCC(=O)N(C)Cc1ccccc1)OCC(=O)N2 | -35 |
| C=CCn1c(COc2ccccc2)nc2ccccc21 | -7.62 |
| Br.COC(=O)c1ccc(OCCN2C3=NCCN3c3ccccc32)cc1 | -68.7 |
| CC(=O)Nc1scc(-c2ccccc2)[n+]1-c1ccc(C)cc1.[Br-] | 1.06 |
